Assay [1] can be described thus: Cellular Toxicity (caspase-3) Mesangial (AID 660).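 Also: combined caspase 3 and 7 activity read by Caspase-Glo luminescence.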 Conditions: mesangial cells, normalized: DMSO 0%, 100 µM tamoxifen 100%; at 91.7 µM (top of the series). In short, it runs like this:
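Concentration-response qHTS: compound-induced rise in caspase 3/7 luminescence in human mesangial cells after 16 h, normalized to DMSO and 100 uM tamoxifen controls.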

A short description of assay [2]: Cellular Toxicity (caspase-3) H-4-II-E (AID 663).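 Also: cells exposed to compound for 16 hr before readout.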 Conditions: H-4-II-E rat hepatoma, scaled: DMSO 0%, 100 µM tamoxifen 100%; at 92.2 µM (top of the series). In short, it runs like this:
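Rat hepatoma H-4-II-E cells (1500/well) plated 5 hr, then exposed to compound titrations for 16 hr at 37 °C. Caspase-Glo 3/7 luminescence read after 20 min at RT; data normalized to DMSO and 100 uM tamoxifen, AC50 from Hill fits.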

The nature of assay [3]: Cellular Toxicity (caspase-3) Hek293 (AID 664).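 Also: cells exposed to compound for 16 h at 37 °C before readout.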 The settings on record: HEK293 caspase-3 activation, DMSO = 0%, 100 µM tamoxifen = 100%; at 92.2 µM (top of the series). An outline of the steps: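 Activation of caspase-3/7 is measured as increased luminescence from cleaved peptide-aminoluciferin substrate in HEK293 cells treated 16 hours at 37 °C. AC50 values come from Hill-equation fits of concentration-response data.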

Assay [4] in a line: Cellular Toxicity (caspase-3) N2a (AID 665).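 Also: compound exposure lasted 16 h at 37 °C before readout.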 In short, it runs like this: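 Plated mouse neuroblastoma N2a cells received titrated compounds for 16 h in complete medium. Caspase activity was then detected with a peptide-aminoluciferin luminescent reagent.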
Assay [5] is described as follows: Cellular Toxicity (caspase-3) Renal Proximal Tubule (AID 667).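 Also: cells exposed to compound for 16 hours at 37 °C before detection; 0% = DMSO basal and 100% = 10 µM staurosporine.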 The settings on record: Potency: caspase-3 activation. In short, it runs like this: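 AC50 derived by standard Hill fit of concentration-response data, normalized between DMSO basal and 10 uM staurosporine as 100% stimulation. Cells: primary rat kidney proximal tubule, 16 h treatment at 37 °C.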
Assay [6] addresses Cytochrome P450 3A4 (Homo sapiens) (UniProt P08684). As to the kind of experiment: qHTS Assay for Inhibitors and Substrates of Cytochrome P450 3A4 (AID 884). Also: nearly all actives have a fitted effect of over 50% in size. Also: potency is read from the fitted curve at half-maximal effect. In short, it runs like this: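 20 nM human CYP3A4 with 25 uM Luciferin-PPXE (at KM) in 200 mM KPO4, preincubated 10 min with compound; NADPH regeneration started a 60 min RT reaction. Luciferin detected by luminescence, normalized to 57 uM ketoconazole as full inhibition.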

The nature of assay [7]: Cell Viability - LYMP2-001 (AID 921).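 Also: cells exposed to compound for 24 h at 37 °C; 0% = DMSO only and full inhibition = tetraoctylammonium bromide control wells; nearly all actives have a fitted effect of over 70% in size.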 An outline of the steps:
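Steps: seed 2500 lymphoblastoid cells/well; 5 hr, 37 C; add compound; 24 hr, 37 C; CellTiter-Glo reagent, 30 min room temperature; read luminescence. Concentration-response modeled by Hill equation for AC50.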

Assay [8] can be described thus: MultiTox-Fluor Cytotoxicity Assay - LYMP1-001 - Dead Cells (AID 946). An outline of the steps:
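Cytotoxicity as increased dead-cell protease fluorescence (bis-AAF-R110, 485/520 nm), read 60 min after MultiTox-Fluor reagent. Human lymphoblastoid line exposed 16 h; Hill-fitted AC50, with DMSO as 0% and 15 uM tetraoctylammonium bromide as 100%.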

Assay [9] can be described thus: MultiTox-Fluor Cytotoxicity Assay - LYMP1-001 - Live Cells (AID 947).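 Also: 0% = DMSO only and full inhibition = tetraoctylammonium bromide control.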
Assay [10] can be described thus: MultiTox-Fluor Cytotoxicity Assay - LYMP1-002 - Live Cells (AID 955). Also: % is scaled to controls: 0 for no effect and ±100 for the full control effect. In short, it runs like this: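 Cytotoxicity in the human lymphoblastoid line LYMP1-002 is measured as loss of live-cell protease activity after 16 h treatment in complete culture medium. AC50 is derived from Hill-equation fits of qHTS concentration-response data.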
Assay [11] in a line: MultiTox-Fluor Cytotoxicity Assay - LYMP1-002 - Dead Cells (AID 960). Also: nearly all actives have a fitted effect of over 60% in size. In short, it runs like this:
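Acute cytotoxicity in a human lymphoblastoid line is scored as rising dead-cell protease signal after 16 hr exposure at 37 C, measured fluorometrically (485/520).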

The nature of assay [12]: MultiTox-Fluor Cytotoxicity Assay - LYMP1-003 - Dead Cells (AID 961). Also: nearly all actives have a fitted effect of over 70% in size. An outline of the steps:
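Dead-cell protease release, detected as bis-AAF-R110 fluorescence at 485/520 nm, was measured in LYMP1-003 cells after 16 h compound treatment at 37 C. AC50 values came from Hill-modeled qHTS curves normalized to DMSO (0%) and 15 uM tetraoctylammonium bromide (100%).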

Assay [13] is described as follows: MultiTox-Fluor Cytotoxicity Assay - LYMP1-003 - Live Cells (AID 962).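 Also: 0% = DMSO only and full loss = 92 µM tetraoctylammonium bromide; cytotoxic hits lower the live-cell protease signal.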 In short, it runs like this:
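Cells plated at 2500 per well and incubated 5 hr; compounds added and incubated 16 hr at 37 C; MultiTox-Fluor reagent added for 60 min at room temperature; fluorescence of liberated AFC measured at 405/510 nm.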

Assay [14] can be described thus: Cell Viability - LYMP1-003 - Assay at 40 hr (AID 964). Also: % is scaled to controls: 0 for no effect and ±100 for the full control effect; nearly all actives have a fitted effect of over 60% in size. An outline of the steps: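 This qHTS cytotoxicity screen treats human lymphoblastoid cells (LYMP1-003) with compounds for 40 hr and quantifies cellular ATP via luciferase luminescence.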
Assay [15] can be described thus: Cell Viability - LYMP2-003 (AID 965).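 Also: cells exposed to compounds for 24 h before reading; 0% = DMSO only and full effect = 92 µM tetraoctylammonium bromide; nearly all actives have a fitted effect of over 50% in size.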 In short, it runs like this:
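Seed 2500 lymphoblastoid cells/well; incubate 5 hr, 37 C; add compounds; incubate 24 hr, 37 C; add CellTiter-Glo, 30 min RT; read luminescence. AC50 from Hill fit.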

Assay [16] is described as follows: Cellular Toxicity (caspase-3) NIH 3T3 (AID 666).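 Also: caspase signal read after 16 h compound exposure; 0% = DMSO basal and 100% = 100 µM tamoxifen stimulation.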 An outline of the steps: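 Concentration-response qHTS in NIH 3T3 mouse fibroblasts scores caspase-3/7 activation as rising luminescence after 16 hr compound exposure. Signals are scaled between DMSO-only and 100 uM tamoxifen.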
Assay [17] in a line: Cell Viability - LYMP1-002 - Assay at 16 hr (AID 948).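 Also: 0% = DMSO alone and full effect = 92 µM tetraoctylammonium bromide.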 In short, it runs like this: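 Seed 2500 LYMP1-002 cells per well in complete medium and hold 5 hr at 37 C. Add compound across a concentration series and incubate 16 hr at 37 C. Add CellTiter-Glo, wait 30 min at room temperature, read luminescence.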
The nature of assay [18]: Cell Viability - LYMP1-003 - Assay at 24 hr (AID 963).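 Also: plate controls were DMSO only for no effect and tetraoctylammonium bromide positive control for full effect.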 In short, it runs like this:
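Acute toxicity in LYMP1-003 lymphoblastoid cells: 24 hr compound treatment at 37 C, ATP measured with CellTiter-Glo after 30 min at room temperature. AC50 derived by fitting the Hill equation to qHTS titrations.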

For assay [19], the target named is Cytochrome P450 3A4 (Homo sapiens) (UniProt P08684). As to the kind of experiment: qHTS Assay for Activators of Cytochrome P450 3A4 (AID 885). Also: nearly all actives have a fitted effect of over 65% in size. An outline of the steps: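 Signal was normalized against complete inhibition by 57 uM ketoconazole. The reaction used 20nM CYP3A4 with 25uM Luciferin-PPXE, 10-min compound preincubation and a 60-min NADPH-supported step at RT.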
Chain of Cytochrome P450 3A4 (Homo sapiens) (P08684 whole entry, looked up): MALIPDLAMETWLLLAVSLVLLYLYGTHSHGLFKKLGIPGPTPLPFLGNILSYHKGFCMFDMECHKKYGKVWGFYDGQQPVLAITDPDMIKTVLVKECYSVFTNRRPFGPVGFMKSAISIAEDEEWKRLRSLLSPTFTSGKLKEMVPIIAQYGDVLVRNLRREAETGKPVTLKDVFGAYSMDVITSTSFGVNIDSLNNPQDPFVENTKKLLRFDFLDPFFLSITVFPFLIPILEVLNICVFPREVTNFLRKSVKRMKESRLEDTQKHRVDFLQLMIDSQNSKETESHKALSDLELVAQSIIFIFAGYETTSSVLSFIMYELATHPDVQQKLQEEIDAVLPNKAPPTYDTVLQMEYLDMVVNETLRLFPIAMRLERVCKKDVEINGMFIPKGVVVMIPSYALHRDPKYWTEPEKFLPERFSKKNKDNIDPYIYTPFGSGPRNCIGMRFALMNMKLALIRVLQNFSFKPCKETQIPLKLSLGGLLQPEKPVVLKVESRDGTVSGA

Unmarked numbers belong to inactive results. Results filed as inconclusive are left out. The source made the active and inactive calls. Calls follow the shape of the dose curve; as a rule, active = well fitted curve in the direction sought with a large enough effect; inconclusive = small, poorly fitted or top-dose-only effect, or another doubt; inactive = no such curve, though single readings can be large; an effect the other way counts as inactive or inconclusive.

Take `CC(C)C(C)C`: the caspase-3 activation in assay [1] is 0.762%; in [2] it was -0.199%; in assay [3], -1.39%. Further, the outcome in assay [4], in assay [8], in assay [9], in assay [10] and in assay [11] was inactive. The Potency result in [5], in [6], in assay [7], in assay [12], in [13] and in assay [14] was “inactive” throughout. In addition, the Potency entry in assay [15] was “inactive”.

In the case of `CCCC(C)CO` (stereo not drawn), the caspase-3 activation was 0.885% in assay [1], 1.09% in assay [2] and 1.12% in assay [3]. The molecule was called inactive in [4], in assay [16], in assay [8], in assay [9], in [17] and in assay [10]. The result in [11] was inactive. The Potency result in [5], in assay [6], in [7], in assay [12], in [14] and in [15] was “inactive” each time.

In the case of `Nc1ccccc1S(=O)(=O)O`, the results for the caspase-3 activation in assay [1], in assay [2] and in assay [3] were -0.218%, -0.112% and 1.83%, respectively. Besides, the outcome in assay [4], in assay [16], in assay [8], in assay [17], in assay [10] and in assay [11] was inactive. Also, the Potency entry in assay [5], in assay [6], in [7], in assay [12], in assay [13] and in assay [18] was “inactive” each time. Also, the Potency result in [14] and in assay [15] was “inactive” in each case.

Turning to `CCCCCNCCCCC`, the caspase-3 activation in assay [1] is 0.424%; in assay [2] it was 0.00908%; in [3], 1.85%. Moreover, the result in [4], in assay [16], in assay [17], in [10] and in assay [11] was inactive. Further, the Potency result in assay [5], in [6], in assay [7], in [12], in [13] and in assay [18] was “inactive” in each case. The Potency entry in assay [14] and in [15] was “inactive” in each case.

With `O=C(O)c1ccc(Cl)c(Cl)c1`, the caspase-3 activation in assay [1] is -0.246%; in assay [2], -0.517%; in assay [3], 0.484%. Besides, the call in [4], in [16], in assay [8], in [17], in assay [10] and in [11] was inactive. For the same molecule, the Potency result in assay [5], in [6], in assay [7], in assay [12], in assay [13] and in assay [18] was “inactive” in each case. Further, the Potency entry in assay [14] and in assay [15] was “inactive” in each case.

Turning to `C=Cc1ccccn1`, the caspase-3 activation was 2.96% in [1], 1.92% in assay [2] and 3.43% in assay [3]. Moreover, the result in [4], in [16], in assay [8], in [9], in assay [17] and in assay [10] was inactive. The result in assay [11] was inactive. The Potency entry in [5], in assay [6], in assay [7], in [12], in [13] and in assay [18] was “inactive” in each case. Further, the Potency entry in assay [14] and in [15] was “inactive” each time.

For the molecule `C=C(C)C(=O)OCC(C)C`, the values for the caspase-3 activation in [1], in [2] and in assay [3] were 1.08%, 0.664% and -0.498%, respectively. In addition, the molecule was called inactive in [4], in assay [8], in [9], in assay [17], in assay [10] and in [11]. The Potency result in assay [5], in assay [6], in assay [7], in assay [12], in assay [18] and in assay [14] was “inactive” throughout. For the same molecule, the Potency entry in [15] is “inactive”.

Take `Nc1nc(-c2ccccc2)cs1`: the caspase-3 activation in [1] is 0.48%; in assay [2], 0.301%; in assay [3], 0.507%. The molecule was classed as inactive in [4], in [19], in assay [8], in [9], in [17] and in assay [10]. Moreover, the Potency result in assay [5], in assay [7], in assay [12], in assay [13], in [18] and in assay [14] was “inactive” throughout. Moreover, the Potency entry in assay [15] was “inactive”. Also, the Potency in [6] is 20 µM (active).

Regarding `O=C(Cl)c1cccc([N+](=O)[O-])c1`, the caspase-3 activation in assay [1] is -1.19%; in [2], 3.32%; in [3] it was 0.786%. The result in [4], in [16], in assay [8], in assay [9] and in assay [11] was inactive. Further, the Potency entry in assay [5], in assay [6], in [7], in assay [12], in assay [13] and in assay [18] was “inactive” each time. Besides, the Potency result in [14] and in assay [15] was “inactive” each time.

These data come from PubChem BioAssay (NCATS).
